The AC50 is the midpoint of the concentration-response curve, whichever way the signal moves.

Activity calls are given as the source filed them. The calls were made as follows: active = hit-call score of the fitted dose curve at least 0.9, where 1 is the maximum; inactive = score below 0.9.

Experimental findings from PubChem BioAssay (EPA / NIEHS) are described below.

The nature of test [1]: ATG_E_Box_CIS: Attagene CIS-FACTORIAL HepG2 Assay for human Enhancer Box (E-box) (AID 2282936). To be noted: HepG2 E-box cis-reporter transcription, actives raise or lower the signal. In a few lines:
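HepG2 cells transiently transfected with multiplexed cis-element reporter units, dosed 24 h; reporter mRNA quantified by RT-PCR, 6-FAM labelling, HpaI digestion and capillary electrophoresis. E-box (USF1) signal fitted bidirectionally vs DMSO.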

A short description of test [2]: ATG_M_61_CIS: Attagene CIS-FACTORIAL HepG2 Assay for M61 Transcription Factor (Internal Marker) (AID 2282937). To be noted: HepG2 Attagene CIS-FACTORIAL M61 internal marker reporter; actives raise or lower the signal. In a few lines: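 Human liver HepG2, transient MRTU transfection (cis promoter elements), 24 h compound. Total RNA → oligo(dT) RT → PCR → FAM label → HpaI → CE. Internal background marker; bidirectional fitting, DMSO = baseline.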

The nature of test [3]: ATG_EGR_CIS: Attagene CIS-FACTORIAL HepG2 Assay for human Early Growth Response 1 (EGR1) (AID 2282938). To be noted: HepG2 Attagene CIS-FACTORIAL EGR reporter mRNA; actives raise or lower the signal. In a few lines: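 Transient transfection of human HepG2 with multiple cis-regulated reporter units, chemical exposure 24 h, total RNA isolated. Reverse transcription, PCR, fluorescent labelling and capillary electrophoresis quantify reporter transcripts; activity fitted bidirectionally against DMSO.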

Test [4] can be described thus: ATG_M_19_CIS: Attagene CIS-FACTORIAL HepG2 Assay for M19 Transcription Factor (Internal Marker) (AID 2282939). To be noted: HepG2 Attagene CIS-FACTORIAL M19 internal marker reporter; actives raise or lower the signal. In a few lines: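 Readout: fluorescent reporter-transcript fragments by capillary electrophoresis after RT-PCR. Human HepG2 liver cells carried transfected MRTU constructs reporting endogenous transcription-factor activity; exposure 24 h. Gain or loss of signal fitted relative to DMSO.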

Test [5] is described as follows: ATG_ERE_CIS: Attagene CIS-FACTORIAL HepG2 Assay for Estrogen Response Element (ERE) (AID 2282940). To be noted: HepG2 ERE cis-reporter, Attagene RNA transcript; actives raise or lower the signal. In a few lines: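 Readout: reporter mRNA induction by RT-PCR, FAM-labelled primer extension, HpaI digestion and capillary electrophoresis, 24 h after dosing transfected HepG2 cells. Endogenous transcription factors act on cis-element-regulated reporters. Gain or loss fitted against DMSO.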

Test [6] is described as follows: ATG_Ets_CIS: Attagene CIS-FACTORIAL HepG2 Assay for human Erythroblast Transformation Specific (ETS) (AID 2282941). To be noted: HepG2 ETS cis-reporter transcription, actives raise or lower the signal. In a few lines: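 After transient cis-reporter transfection, HepG2 cells receive test chemical for 24 h. Reporter mRNA levels, measured by RT-PCR and capillary electrophoresis fluorescence, are analysed bidirectionally relative to the DMSO baseline.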

The target of test [7] is Hepatocyte nuclear factor 3-beta (Homo sapiens) (UniProt Q9Y261). Put plainly: ATG_FoxA2_CIS: Attagene CIS-FACTORIAL HepG2 Assay for human Forkhead box A2 (FOXA2) (AID 2282942). The following applies: HepG2 cis-reporter transcription factor activity, 24 h; actives raise or lower the signal. In a few lines: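 Transient MRTU transfection of HepG2 liver cells; 24 h treatment; total RNA → oligo(dT) RT → PCR → FAM primer extension → HpaI cut → CE. Bidirectional fit vs DMSO.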

Test [8] can be described thus: ATG_FoxO_CIS: Attagene CIS-FACTORIAL HepG2 Assay for human Forkhead box O (FoxO) (AID 2282943). The following applies: HepG2 Attagene cis-reporter, FoxO element, mRNA; actives raise or lower the signal. An outline of the steps:
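Transfected HepG2 reporter cells exposed to test chemical for 24 h; reporter RNA measured by reverse transcription, PCR and fluorescent capillary electrophoresis; curves fitted for increases and decreases against DMSO.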

Test [9] in a line: ATG_GATA_CIS: Attagene CIS-FACTORIAL HepG2 Assay for human GATA Binding Protein (AID 2282944). The following applies: HepG2 GATA cis-element reporter, Attagene multiplex mRNA; actives raise or lower the signal. In a few lines: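 Read-out: fluorescent reporter mRNA fragments resolved by capillary electrophoresis after RT-PCR. Human liver HepG2 cells carried transiently transfected cis-regulated reporter constructs; chemicals incubated 24 h; gain or loss of signal fitted relative to DMSO.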

The nature of test [10]: ATG_GLI_CIS: Attagene CIS-FACTORIAL HepG2 Assay for human Zinc Finger Protein GLI1 (AID 2282945). To be noted: HepG2, Attagene cis-factorial reporter mRNA, GLI element; actives raise or lower the signal. An outline of the steps:
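Transiently transfected HepG2 cells report endogenous transcription factor activity via cis-element-driven reporter units. After 24 h compound exposure, reporter mRNA was measured by RT-PCR with capillary electrophoresis; bidirectional fitting against DMSO baseline.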

Test [11] in a line: ATG_GRE_CIS: Attagene CIS-FACTORIAL HepG2 Assay for human Glucocorticoid Response Elements (GRE) (AID 2282947). To be noted: HepG2 GRE cis-reporter, Attagene multiplex mRNA; actives raise or lower the signal. An outline of the steps: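 Transiently transfected HepG2 cells carrying GRE cis-reporter units (endogenous TF activity) dosed 24 h; reporter mRNA quantified by RT-PCR, 6-FAM labelling, HpaI digestion and capillary electrophoresis. Bidirectional fit versus DMSO baseline.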

The nature of test [12]: ATG_ISRE_CIS: Attagene CIS-FACTORIAL HepG2 Assay for human Interferon Regulatory Factor 1 (IRF1) binding to an Interferon-Stimulated Response Element (ISRE) (AID 2282948). The following applies: HepG2 ISRE cis-reporter (Attagene), mRNA transcription readout; actives raise or lower the signal. In a few lines: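 Quantitation relies on labelled RT-PCR fragments separated by capillary electrophoresis. Human HepG2 cells bearing cis-promoter reporter constructs were treated 24 h; DMSO served as baseline for bidirectional fitting.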

Test [13] can be described thus: ATG_M_32_CIS: Attagene CIS-FACTORIAL HepG2 Assay for M32 Transcription Factor (Internal Marker) (AID 2282949).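 Also: background control marker of the multiplexed CIS panel rather than a real target.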 To be noted: HepG2 Attagene cis-factorial M32 reporter, mRNA; actives raise or lower the signal. In a few lines: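 Fluorescent capillary electrophoresis peaks of HpaI-digested, FAM-labelled RT-PCR reporter products give the signal. Source: transiently transfected human liver HepG2 cells, 24 h after chemical dosing; bidirectional fitting against DMSO.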

Test [14] can be described thus: ATG_M_06_CIS: Attagene CIS-FACTORIAL HepG2 Assay for M06 Transcription Factor (Internal Marker) (AID 2282950). The following applies: HepG2 Attagene CIS-FACTORIAL M06 internal marker reporter; actives raise or lower the signal. In a few lines: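 Terse: HepG2, transient MRTU transfection (FuGene 6), 24 h dosing; total RNA, oligo(dT) RT, PCR, FAM label, HpaI cut, capillary electrophoresis; bidirectional fit vs DMSO baseline; background-control endpoint.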

Test [15] has as its target Hypoxia-inducible factor 1-alpha (Homo sapiens) (UniProt Q16665). The test is described as follows: ATG_HIF1a_CIS: Attagene CIS-FACTORIAL HepG2 Assay for human Hypoxia Inducible Factor 1 (HIF1A) (AID 2282951). To be noted: HepG2 Attagene cis-factorial HIF1a reporter transcription; actives raise or lower the signal. An outline of the steps: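 Transient MRTU transfection of human HepG2 liver cells, 24 h compound treatment, then total RNA isolation, oligo(dT) reverse transcription, PCR amplification, fluorescent labelling and capillary electrophoresis of reporter fragments. Gain or loss relative to DMSO.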

In test [16] the target is Hepatocyte nuclear factor 6 (Homo sapiens) (UniProt Q9UBC0). Put plainly: ATG_HNF6_CIS: Attagene CIS-FACTORIAL HepG2 Assay for human Hepatocyte Nuclear Factor 6 (HNF6) (AID 2282952). The following applies: HepG2 Attagene cis-factorial HNF6 reporter transcription; actives raise or lower the signal. An outline of the steps:
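HepG2, transient MRTU transfection (cis promoters); 24 h chemical exposure; total RNA → oligo(dT) RT → PCR → 6-FAM labelling → HpaI cut → CE; bidirectional fit vs DMSO.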

The target of test [17] is Heat shock factor protein 1 (Homo sapiens) (UniProt Q00613). The test is described as follows: ATG_HSE_CIS: Attagene CIS-FACTORIAL HepG2 Assay for human Heat Shock Transcription Factor 1 (HSE) (AID 2282953). The following applies: HepG2 HSE cis-reporter, Attagene RNA transcription; actives raise or lower the signal. In a few lines: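 Read-out: fluorescence of reporter-specific RT-PCR fragments separated by capillary electrophoresis. HepG2 carrying transfected cis-element reporter units; 24 h dosing; activity fitted in both directions relative to DMSO baseline.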

Test [18] can be described thus: ATG_MRE_CIS: Attagene CIS-FACTORIAL HepG2 Assay for human Metal Responsive Element (MRE) (AID 2282954). To be noted: HepG2 MRE cis-reporter transcription, Attagene multiplex; actives raise or lower the signal. An outline of the steps:
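HepG2 cells transiently transfected with cis-element-driven reporter units; mRNA measured 24 h after dosing. Reporter transcripts quantified by RT-PCR, FAM labelling, HpaI digestion and capillary electrophoresis; bidirectional fit versus DMSO.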

Test [19] addresses Bile acid receptor (Homo sapiens) (UniProt Q96RI1). Put plainly: ATG_IR1_CIS: Attagene CIS-FACTORIAL HepG2 Assay for human Nuclear Receptor Subfamily 1 Group H Member 4 (NR1H4), IR1 submotif (AID 2282946). The following applies: IR1 reporter transcription, actives raise or lower the signal. An outline of the steps:
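HepG2 cells transiently transfected with multiple cis-promoter-driven reporter units to measure endogenous transcription factor activity; 24 h exposure. Reporter mRNA read by RT-PCR, FAM labelling, HpaI digestion and capillary electrophoresis. Bidirectional fit versus DMSO.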

The nature of test [20]: ATG_PBREM_CIS: Attagene CIS-FACTORIAL HepG2 Assay for human Phenobarbital-responsive Enhancer Module (PBREM) (AID 2282955). To be noted: HepG2 PBREM cis-reporter, Attagene multiplexed transcription; actives raise or lower the signal. An outline of the steps: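 Endogenous transcription factors in human liver HepG2 cells drive a PBREM cis-element reporter, whose transcript level after 24 h treatment is quantified by RT-PCR with capillary electrophoresis; activity fitted in both directions against DMSO.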

Hypoxia-inducible factor 1-alpha (Homo sapiens), sequence (Q16665 whole entry, looked up, the tested form may be a part): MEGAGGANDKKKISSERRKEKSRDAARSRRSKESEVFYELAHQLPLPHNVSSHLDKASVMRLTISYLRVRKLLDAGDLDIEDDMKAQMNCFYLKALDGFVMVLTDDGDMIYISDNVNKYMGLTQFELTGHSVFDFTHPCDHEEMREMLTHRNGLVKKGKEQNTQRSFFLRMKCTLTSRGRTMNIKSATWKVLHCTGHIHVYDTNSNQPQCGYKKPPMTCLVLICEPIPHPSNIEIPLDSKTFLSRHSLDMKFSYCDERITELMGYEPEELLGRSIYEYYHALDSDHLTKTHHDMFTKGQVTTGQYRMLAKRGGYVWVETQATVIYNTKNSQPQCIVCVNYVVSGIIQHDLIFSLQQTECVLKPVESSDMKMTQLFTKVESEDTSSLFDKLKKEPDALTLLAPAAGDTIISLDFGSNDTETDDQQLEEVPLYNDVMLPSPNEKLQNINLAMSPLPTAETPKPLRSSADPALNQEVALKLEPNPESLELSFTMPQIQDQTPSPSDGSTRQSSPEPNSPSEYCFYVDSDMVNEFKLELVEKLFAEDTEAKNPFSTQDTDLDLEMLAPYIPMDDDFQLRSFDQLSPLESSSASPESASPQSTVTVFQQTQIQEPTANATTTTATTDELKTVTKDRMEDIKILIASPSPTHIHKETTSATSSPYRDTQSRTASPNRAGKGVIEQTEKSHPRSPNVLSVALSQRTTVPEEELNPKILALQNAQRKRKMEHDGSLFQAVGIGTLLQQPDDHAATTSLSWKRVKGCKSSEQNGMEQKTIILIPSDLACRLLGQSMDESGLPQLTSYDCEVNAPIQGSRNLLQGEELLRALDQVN
Hepatocyte nuclear factor 3-beta (Homo sapiens), sequence (Q9Y261 whole entry, looked up): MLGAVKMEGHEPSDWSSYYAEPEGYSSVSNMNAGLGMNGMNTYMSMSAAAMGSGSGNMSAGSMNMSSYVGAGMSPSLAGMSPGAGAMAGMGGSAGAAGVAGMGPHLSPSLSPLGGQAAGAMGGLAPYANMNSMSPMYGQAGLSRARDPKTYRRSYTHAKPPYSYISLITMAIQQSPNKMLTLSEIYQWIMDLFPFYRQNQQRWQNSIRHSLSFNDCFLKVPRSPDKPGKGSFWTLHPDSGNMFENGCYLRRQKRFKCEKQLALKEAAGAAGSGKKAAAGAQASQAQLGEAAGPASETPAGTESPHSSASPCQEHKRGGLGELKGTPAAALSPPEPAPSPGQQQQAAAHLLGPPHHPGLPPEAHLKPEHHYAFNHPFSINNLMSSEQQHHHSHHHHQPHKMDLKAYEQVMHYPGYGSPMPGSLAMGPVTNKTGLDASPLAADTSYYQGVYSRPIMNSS
Heat shock factor protein 1 (Homo sapiens), sequence (Q00613 whole entry, looked up, the tested form may be a part): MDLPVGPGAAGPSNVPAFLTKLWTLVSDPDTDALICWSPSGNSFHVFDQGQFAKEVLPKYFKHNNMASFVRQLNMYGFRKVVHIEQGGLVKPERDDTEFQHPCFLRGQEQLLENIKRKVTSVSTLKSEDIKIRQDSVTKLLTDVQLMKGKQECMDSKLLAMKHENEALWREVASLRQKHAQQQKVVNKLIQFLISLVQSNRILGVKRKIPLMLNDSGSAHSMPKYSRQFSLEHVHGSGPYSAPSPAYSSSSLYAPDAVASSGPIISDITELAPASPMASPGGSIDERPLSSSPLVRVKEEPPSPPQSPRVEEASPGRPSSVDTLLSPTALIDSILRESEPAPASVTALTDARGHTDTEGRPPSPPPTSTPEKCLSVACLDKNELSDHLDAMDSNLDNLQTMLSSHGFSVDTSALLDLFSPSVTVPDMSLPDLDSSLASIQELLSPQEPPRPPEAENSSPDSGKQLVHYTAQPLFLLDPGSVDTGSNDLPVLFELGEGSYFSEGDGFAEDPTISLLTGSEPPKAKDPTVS
Hepatocyte nuclear factor 6 (Homo sapiens), sequence (Q9UBC0 whole entry, looked up): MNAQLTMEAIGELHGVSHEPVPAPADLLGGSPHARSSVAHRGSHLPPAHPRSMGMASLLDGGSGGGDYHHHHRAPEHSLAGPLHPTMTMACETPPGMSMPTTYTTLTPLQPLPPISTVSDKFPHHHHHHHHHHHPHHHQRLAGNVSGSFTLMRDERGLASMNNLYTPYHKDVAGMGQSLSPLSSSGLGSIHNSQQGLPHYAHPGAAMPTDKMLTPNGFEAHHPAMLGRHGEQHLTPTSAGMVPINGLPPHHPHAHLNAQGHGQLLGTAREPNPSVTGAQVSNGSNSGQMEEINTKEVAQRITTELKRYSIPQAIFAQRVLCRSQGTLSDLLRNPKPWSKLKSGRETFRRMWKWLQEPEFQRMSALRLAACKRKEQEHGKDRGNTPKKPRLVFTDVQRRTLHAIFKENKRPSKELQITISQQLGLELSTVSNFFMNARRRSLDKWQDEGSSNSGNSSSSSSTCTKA
Bile acid receptor (Homo sapiens), sequence (Q96RI1 whole entry, looked up): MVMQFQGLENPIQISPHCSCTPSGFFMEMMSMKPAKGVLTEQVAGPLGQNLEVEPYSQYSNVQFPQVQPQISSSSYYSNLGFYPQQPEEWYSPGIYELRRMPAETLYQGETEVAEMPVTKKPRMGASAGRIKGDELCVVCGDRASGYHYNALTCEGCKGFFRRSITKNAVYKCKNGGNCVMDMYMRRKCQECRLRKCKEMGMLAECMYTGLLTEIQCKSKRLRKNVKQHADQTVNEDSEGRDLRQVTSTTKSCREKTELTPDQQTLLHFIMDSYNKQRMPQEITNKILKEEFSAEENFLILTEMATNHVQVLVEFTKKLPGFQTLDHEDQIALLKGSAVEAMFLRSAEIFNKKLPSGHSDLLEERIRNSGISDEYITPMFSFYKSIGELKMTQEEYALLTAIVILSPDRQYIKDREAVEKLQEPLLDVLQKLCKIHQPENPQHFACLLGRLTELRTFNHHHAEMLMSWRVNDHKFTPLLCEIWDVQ

For the compound `C=CCCCCCCCCC(=O)O`, the result in test [1], in test [2], in [3], in [4], in [5] and in test [6] was inactive. For the same compound, the call in test [7], in [8], in [9], in test [10], in test [11] and in test [12] was inactive. The call in [13], in test [14], in test [15], in test [16], in test [17] and in test [18] was inactive.
Take `CC(C)c1cccc(C(C)C)c1N1C(=O)c2ccc(O)cc2C1=O`: the outcome in [1], in [2], in [6], in test [7], in test [8] and in test [9] was inactive. Moreover, the result in [11], in test [14] and in test [15] was inactive. The AC50 in [3] is 66.8 µM (active); in [4] it was 182 µM (active); in test [10] it was 126 µM (active); in [19], 69.5 µM (active); in [12], 84.7 µM (active); in test [16], 124 µM (active). For the same compound, the AC50 in test [17] is 68.4 µM (active); in test [18], 76.9 µM (active).
As to `CC(C)CCCCCCCOC(=O)CCCCC(=O)OCCCCCCCC(C)C`, the result in test [1], in [2], in [3], in [4], in [6] and in [7] was inactive. For the same compound, the result in [8], in test [9], in [10], in test [19], in test [11] and in [12] was inactive. In addition, the outcome in test [14], in [15], in test [16], in [17], in [18] and in test [20] was inactive.
Turning to `O=P(OC(CCl)CCl)(OC(CCl)CCl)OC(CCl)CCl`, the result in test [1], in test [2], in test [5], in test [7], in test [9] and in test [14] was inactive. Further, the AC50 was 63.5 µM (active) in [3]; 149 µM (active) in test [4]; 156 µM (active) in test [6]; 169 µM (active) in test [8]; 145 µM (active) in test [10]; 153 µM (active) in test [11]. Also, the AC50 in test [12] is 23.2 µM (active); in [15], 36.3 µM (active); in test [16] it was 153 µM (active); in test [17] it was 151 µM (active); in [18], 107 µM (active).
